We go through 39 targets from the supplement of paper PMC10849652.

About 8,800 targets were measured; listed, in parts, are those with a hit and a random draw of the rest. About 0.5% of all pairs of compound and target were hits. A number with no mark means an inactive call.

UniProt Q14157, sequence (Q14157 whole entry, looked up): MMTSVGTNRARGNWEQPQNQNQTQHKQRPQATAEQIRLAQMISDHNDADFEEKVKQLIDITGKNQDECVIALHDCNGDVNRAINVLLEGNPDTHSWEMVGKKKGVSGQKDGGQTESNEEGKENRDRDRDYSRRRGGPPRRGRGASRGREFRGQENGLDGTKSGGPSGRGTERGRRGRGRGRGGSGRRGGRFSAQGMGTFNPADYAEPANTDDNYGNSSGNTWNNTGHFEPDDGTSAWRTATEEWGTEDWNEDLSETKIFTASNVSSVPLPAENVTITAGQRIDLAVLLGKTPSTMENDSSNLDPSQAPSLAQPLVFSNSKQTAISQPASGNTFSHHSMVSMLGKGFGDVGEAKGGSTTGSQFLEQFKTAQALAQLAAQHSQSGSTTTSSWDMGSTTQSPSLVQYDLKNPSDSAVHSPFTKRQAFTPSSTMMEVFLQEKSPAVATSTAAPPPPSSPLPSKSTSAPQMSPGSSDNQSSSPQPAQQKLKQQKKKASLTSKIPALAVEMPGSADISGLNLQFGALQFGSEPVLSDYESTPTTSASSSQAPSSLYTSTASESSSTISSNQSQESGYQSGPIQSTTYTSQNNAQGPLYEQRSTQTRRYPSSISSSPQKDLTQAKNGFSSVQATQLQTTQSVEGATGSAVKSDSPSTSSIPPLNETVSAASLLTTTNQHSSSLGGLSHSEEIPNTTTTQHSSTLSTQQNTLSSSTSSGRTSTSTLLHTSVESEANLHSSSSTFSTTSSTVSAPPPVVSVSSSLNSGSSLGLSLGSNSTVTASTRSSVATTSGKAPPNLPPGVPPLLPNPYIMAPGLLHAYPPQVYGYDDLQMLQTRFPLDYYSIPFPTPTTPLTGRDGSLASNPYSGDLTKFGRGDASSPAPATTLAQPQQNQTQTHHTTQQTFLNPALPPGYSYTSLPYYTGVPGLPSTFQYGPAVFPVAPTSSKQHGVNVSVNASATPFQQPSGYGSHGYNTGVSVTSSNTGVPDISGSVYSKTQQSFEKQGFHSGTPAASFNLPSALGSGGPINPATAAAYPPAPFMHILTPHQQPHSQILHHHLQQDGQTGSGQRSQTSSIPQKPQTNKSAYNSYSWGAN
UniProt Q5TAX3, sequence (Q5TAX3 whole entry, looked up): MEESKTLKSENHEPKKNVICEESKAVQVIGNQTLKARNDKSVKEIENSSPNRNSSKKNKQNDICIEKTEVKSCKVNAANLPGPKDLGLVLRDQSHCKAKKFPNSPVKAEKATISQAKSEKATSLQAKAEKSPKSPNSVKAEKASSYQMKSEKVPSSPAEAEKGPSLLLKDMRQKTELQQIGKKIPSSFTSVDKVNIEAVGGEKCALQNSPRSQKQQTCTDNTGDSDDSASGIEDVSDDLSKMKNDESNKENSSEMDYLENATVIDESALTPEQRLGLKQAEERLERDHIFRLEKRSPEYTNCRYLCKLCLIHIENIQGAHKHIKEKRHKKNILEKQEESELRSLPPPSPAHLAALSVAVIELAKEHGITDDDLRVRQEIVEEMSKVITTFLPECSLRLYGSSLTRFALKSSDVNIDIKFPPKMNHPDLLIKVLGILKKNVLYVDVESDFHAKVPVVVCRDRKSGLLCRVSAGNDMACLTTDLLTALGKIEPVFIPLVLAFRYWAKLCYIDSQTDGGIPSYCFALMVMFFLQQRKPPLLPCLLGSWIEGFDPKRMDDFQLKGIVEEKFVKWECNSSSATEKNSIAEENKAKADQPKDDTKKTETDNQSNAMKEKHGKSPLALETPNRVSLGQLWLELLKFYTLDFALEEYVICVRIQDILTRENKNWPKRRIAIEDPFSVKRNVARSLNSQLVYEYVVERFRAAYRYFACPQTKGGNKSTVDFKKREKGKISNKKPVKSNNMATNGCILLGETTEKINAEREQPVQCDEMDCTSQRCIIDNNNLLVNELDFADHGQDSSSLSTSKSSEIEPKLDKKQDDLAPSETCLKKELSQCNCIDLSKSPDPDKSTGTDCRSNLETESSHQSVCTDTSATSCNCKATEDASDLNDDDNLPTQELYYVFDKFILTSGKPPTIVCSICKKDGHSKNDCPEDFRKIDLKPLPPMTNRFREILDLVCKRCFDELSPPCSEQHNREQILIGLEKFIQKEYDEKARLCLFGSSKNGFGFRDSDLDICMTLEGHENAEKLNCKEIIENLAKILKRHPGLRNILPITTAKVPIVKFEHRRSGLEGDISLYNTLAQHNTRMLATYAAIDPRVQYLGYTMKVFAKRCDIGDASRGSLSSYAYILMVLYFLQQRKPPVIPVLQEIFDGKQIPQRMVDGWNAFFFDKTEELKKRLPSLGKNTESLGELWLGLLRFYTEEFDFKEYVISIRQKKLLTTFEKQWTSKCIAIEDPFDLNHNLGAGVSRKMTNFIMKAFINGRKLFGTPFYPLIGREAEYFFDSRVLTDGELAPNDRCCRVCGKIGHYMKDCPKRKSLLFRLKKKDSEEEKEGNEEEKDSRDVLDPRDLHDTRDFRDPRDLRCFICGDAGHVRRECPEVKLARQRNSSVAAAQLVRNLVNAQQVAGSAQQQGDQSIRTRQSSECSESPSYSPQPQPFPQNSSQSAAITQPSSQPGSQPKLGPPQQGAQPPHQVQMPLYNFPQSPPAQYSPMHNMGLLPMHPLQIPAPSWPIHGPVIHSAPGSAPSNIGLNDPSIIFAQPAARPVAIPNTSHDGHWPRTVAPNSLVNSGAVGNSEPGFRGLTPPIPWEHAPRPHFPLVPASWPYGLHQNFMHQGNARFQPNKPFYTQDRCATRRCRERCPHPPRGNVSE
UniProt P43897, sequence (P43897 whole entry, looked up): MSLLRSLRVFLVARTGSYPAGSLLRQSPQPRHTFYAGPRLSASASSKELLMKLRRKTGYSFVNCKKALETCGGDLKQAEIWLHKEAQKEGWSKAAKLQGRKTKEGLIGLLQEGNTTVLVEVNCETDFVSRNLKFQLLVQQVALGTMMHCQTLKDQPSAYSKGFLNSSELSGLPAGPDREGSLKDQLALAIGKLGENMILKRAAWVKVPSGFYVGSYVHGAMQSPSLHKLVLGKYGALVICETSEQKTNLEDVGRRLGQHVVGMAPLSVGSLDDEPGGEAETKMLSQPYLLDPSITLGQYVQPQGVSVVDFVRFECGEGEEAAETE
UniProt O43493, sequence (O43493 whole entry, looked up): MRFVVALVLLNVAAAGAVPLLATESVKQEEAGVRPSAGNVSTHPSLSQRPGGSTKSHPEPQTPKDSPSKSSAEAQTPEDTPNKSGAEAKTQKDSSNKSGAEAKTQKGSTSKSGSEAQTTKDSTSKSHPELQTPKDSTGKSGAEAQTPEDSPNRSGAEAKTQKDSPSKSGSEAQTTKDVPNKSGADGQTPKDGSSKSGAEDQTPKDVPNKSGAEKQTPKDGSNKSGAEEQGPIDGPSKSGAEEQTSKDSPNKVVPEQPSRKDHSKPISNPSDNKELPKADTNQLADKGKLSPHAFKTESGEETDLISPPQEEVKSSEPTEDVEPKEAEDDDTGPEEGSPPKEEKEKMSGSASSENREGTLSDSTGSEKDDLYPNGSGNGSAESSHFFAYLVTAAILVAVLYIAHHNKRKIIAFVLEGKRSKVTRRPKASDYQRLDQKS
UniProt Q9UGJ1, sequence (Q9UGJ1 whole entry, looked up): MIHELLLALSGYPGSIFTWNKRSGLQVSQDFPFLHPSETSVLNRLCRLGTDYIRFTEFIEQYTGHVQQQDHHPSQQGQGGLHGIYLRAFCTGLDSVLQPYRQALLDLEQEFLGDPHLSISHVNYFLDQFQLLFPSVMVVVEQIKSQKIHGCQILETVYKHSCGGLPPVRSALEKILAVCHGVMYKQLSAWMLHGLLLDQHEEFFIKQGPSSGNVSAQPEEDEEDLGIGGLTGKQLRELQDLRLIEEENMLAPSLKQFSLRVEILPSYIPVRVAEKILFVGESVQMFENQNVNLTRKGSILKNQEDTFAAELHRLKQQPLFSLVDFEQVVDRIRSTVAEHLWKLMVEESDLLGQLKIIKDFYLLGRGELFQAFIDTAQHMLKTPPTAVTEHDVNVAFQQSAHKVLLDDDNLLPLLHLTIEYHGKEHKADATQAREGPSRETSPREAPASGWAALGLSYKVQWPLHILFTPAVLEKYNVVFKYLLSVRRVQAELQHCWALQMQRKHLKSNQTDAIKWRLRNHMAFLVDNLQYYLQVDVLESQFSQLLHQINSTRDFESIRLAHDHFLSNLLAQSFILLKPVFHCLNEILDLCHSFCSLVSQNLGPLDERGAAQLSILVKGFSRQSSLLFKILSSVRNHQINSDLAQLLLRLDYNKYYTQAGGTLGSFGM
UniProt O43615, sequence (O43615 whole entry, looked up): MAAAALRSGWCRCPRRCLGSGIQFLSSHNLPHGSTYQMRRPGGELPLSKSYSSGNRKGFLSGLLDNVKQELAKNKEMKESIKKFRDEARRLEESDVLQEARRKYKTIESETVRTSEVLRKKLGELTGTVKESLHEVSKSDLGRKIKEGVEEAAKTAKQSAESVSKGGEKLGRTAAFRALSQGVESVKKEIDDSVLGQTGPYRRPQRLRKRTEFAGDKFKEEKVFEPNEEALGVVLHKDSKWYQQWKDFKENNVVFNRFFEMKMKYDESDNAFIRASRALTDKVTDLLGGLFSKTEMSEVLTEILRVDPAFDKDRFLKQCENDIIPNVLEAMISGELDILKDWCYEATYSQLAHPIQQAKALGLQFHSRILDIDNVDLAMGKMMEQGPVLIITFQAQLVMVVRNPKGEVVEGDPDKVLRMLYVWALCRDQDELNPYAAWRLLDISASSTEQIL
UniProt P09493, sequence (P09493 whole entry, looked up): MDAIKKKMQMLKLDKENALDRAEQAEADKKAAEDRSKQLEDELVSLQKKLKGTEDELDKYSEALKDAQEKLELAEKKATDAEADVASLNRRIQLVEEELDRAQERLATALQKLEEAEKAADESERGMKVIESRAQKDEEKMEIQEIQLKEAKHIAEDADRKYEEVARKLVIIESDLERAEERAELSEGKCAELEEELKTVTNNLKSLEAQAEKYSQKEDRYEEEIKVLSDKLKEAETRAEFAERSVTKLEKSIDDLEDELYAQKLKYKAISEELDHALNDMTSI

Compound in one assay: C1=CC=C(C=C1)[C@H](COC2=CC3=C(C=C2)NC(=O)N3)NC(=O)C4=CC=CN(C4=O)CC5=CC(=C(C=C5)F)F
In words: log2 fold change, soluble protein after heating vs DMSO (PISA); higher = thermal stabilisation; K562 lysate, 10 uM; active = over 0.2 and 3.5 SD of the protein, either way, in both replicates (recomputed). Summed up: (§1)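 Values give the log-two fold change in thermal stability against solvent controls, from duplicates. Crude K562 extract at 1 mg/mL protein, made by dounce homogenisation in PBS pH 7.4 with 1 mM MgCl2, was treated with 10 μM compound for 30 min. After 3 min heating across 48°C-58°C, aliquots were pooled, adjusted to 0.5% NP-40 at 4°C and centrifuged at 21,000xg for 90 min. The supernatant was measured by TMTpro 16plex LC-MS/MS with channel sums equalised.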
Take TPD52L2 isoform 7 (UniProt O43399): the log2 fold change is 0.046.
TFPI (UniProt P10646): the log2 fold change is 0.053.
UBE4A isoform 2 (UniProt Q14139): the log2 fold change was -0.016.
Same read-out and setting: with TIMM44 (UniProt O43615) the figure was -0.062.
As for TOR3A (UniProt Q9H497), the log2 fold change is -0.009.
As to TSFM (UniProt P43897), the log2 fold change is 0.006.
As for TRAF2 isoform 2 (UniProt Q12933), the log2 fold change was -0.006.
Still for that read-out and setting: with UBAP2L isoform 5 (UniProt Q14157) the figure was -0.047; with TNPO3 (UniProt Q9Y5L0), -0.024; with TUBGCP4 (UniProt Q9UGJ1), -0.005.
Consider TRMT10A (UniProt Q8TBZ6), for which the log2 fold change was -0.046.
On the same count and under the same terms, under TUT4 (UniProt Q5TAX3) stands -0.032; under TGOLN2 isoform 7 (UniProt O43493), 0.065.
Consider TPM1 isoform 4 (UniProt P09493), for which the log2 fold change is -0.008.
Take TUBA1B (UniProt P68363): the log2 fold change is -0.006.

Compound in a further assay: CC1=C(SC2=C1C(=N[C@H](C3=NN=C(N32)C)CC(=O)N)C4=CC=C(C=C4)Cl)C
The description is as above. A digest of the protocol: as §1
Regarding THEMIS2 (UniProt Q5TEJ8), the log2 fold change was 0.
With UBAP2 (UniProt Q5T6F2), the log2 fold change is -0.003.
Same read-out and setting: under TOPBP1 (UniProt Q92547) stands 0.001; under TTF2 (UniProt Q9UNY4), 0.029.
With TMEM161B (UniProt Q8NDZ6), the log2 fold change was -0.052.
Take TRIP13 (UniProt Q15645): the log2 fold change was 0.015.
Consider TRMT12 (UniProt Q53H54), for which the log2 fold change was -0.023.
The same measure, in the same setting: under TUBB6 (UniProt K7ES63) stands 0.02; under TBK1 (UniProt Q9UHD2), 0.021; under UGDH (UniProt O60701), 0.001.
On the same count and under the same terms, with TUBGCP5 (UniProt Q96RT8) the figure was 0.088; with TRIM65 (UniProt Q6PJ69), -0.085.
In the case of TUBB4A (UniProt M0QYM7), the log2 fold change was -0.162.
Same read-out and setting: with TTI2 (UniProt Q6NXR4) the figure was 0.009; with TEX30 (UniProt Q5JUR7), 0.066.
On to TTC38 (UniProt Q5R3I4), for which the log2 fold change was 0.
Turning to TFCP2 (UniProt Q12800), the log2 fold change is -0.013.
Still for that read-out and setting: under TYW3 (UniProt Q6IPR3) stands 0.006.
Same read-out and setting: under TK1 (UniProt P04183) stands 0.037.
Take UBL4A (UniProt P11441): the log2 fold change was -0.003.
With TTC27 (UniProt Q6P3X3), the log2 fold change was -0.021.
Regarding TELO2 (UniProt Q9Y4R8), the log2 fold change is -0.012.
On the same count and under the same terms, under TXNIP (UniProt Q9H3M7) stands 0.005; under TRAPPC10 (UniProt P48553), -0.015.
Same read-out and setting: under TPD52L2 isoform 7 (UniProt O43399) stands -0.036; under TFPI (UniProt P10646), -0.116.
The same measure, in the same setting: with UBE4A isoform 2 (UniProt Q14139) the figure was -0.041; with TIMM44 (UniProt O43615), 0; with TOR3A (UniProt Q9H497), -0.025.
TSFM (UniProt P43897): the log2 fold change is 0.007.
Same read-out and setting: under TRAF2 isoform 2 (UniProt Q12933) stands 0.005; under UBAP2L isoform 5 (UniProt Q14157), 0.049; under TNPO3 (UniProt Q9Y5L0), 0.07.
For TUBGCP4 (UniProt Q9UGJ1), the log2 fold change was 0.019.
TRMT10A (UniProt Q8TBZ6): the log2 fold change was 0.099.
Still for that read-out and setting: with TUT4 (UniProt Q5TAX3) the figure was -0.024; with TGOLN2 isoform 7 (UniProt O43493), -0.029.
Take TPM1 isoform 4 (UniProt P09493): the log2 fold change is -0.012.
Still for that read-out and setting: under TUBA1B (UniProt P68363) stands 0.014.

Compound in a further assay: CC1=C2C(=CC=C1)N=C(N(C2=O)C3=CC=CC=C3C)CN4C=NC5=C(N=CN=C54)N
The description is as above. A digest of the protocol:
as §1
In the case of THEMIS2 (UniProt Q5TEJ8), the log2 fold change was 0.019.
Consider UBAP2 (UniProt Q5T6F2), for which the log2 fold change was -0.008.
The same measure, in the same setting: under TOPBP1 (UniProt Q92547) stands 0.026; under TTF2 (UniProt Q9UNY4), 0.003; under TMEM161B (UniProt Q8NDZ6), -0.076.
For the target TRIP13 (UniProt Q15645), the log2 fold change was 0.018.
As to TRMT12 (UniProt Q53H54), the log2 fold change is -0.007.
For TUBB6 (UniProt K7ES63), the log2 fold change is -0.028.
In the case of TBK1 (UniProt Q9UHD2), the log2 fold change was -0.031.
For UGDH (UniProt O60701), the log2 fold change was -0.004.
On the same count and under the same terms, under TUBGCP5 (UniProt Q96RT8) stands 0.039; under TRIM65 (UniProt Q6PJ69), -0.016.
Same read-out and setting: under TUBB4A (UniProt M0QYM7) stands 0.016.
Same read-out and setting: with TTI2 (UniProt Q6NXR4) the figure was 0.033.
TEX30 (UniProt Q5JUR7): the log2 fold change is -0.006.
On the same count and under the same terms, under TTC38 (UniProt Q5R3I4) stands 0.05.
Still for that read-out and setting: under TFCP2 (UniProt Q12800) stands 0.004; under TYW3 (UniProt Q6IPR3), 0.065; under TK1 (UniProt P04183), -0.017.
Take UBL4A (UniProt P11441): the log2 fold change was -0.017.
Turning to TTC27 (UniProt Q6P3X3), the log2 fold change was 0.028.
Still for that read-out and setting: under TELO2 (UniProt Q9Y4R8) stands -0.019; under TXNIP (UniProt Q9H3M7), 0.029.
The same measure, in the same setting: with TRAPPC10 (UniProt P48553) the figure was 0.033; with TPD52L2 isoform 7 (UniProt O43399), -0.024.
With TFPI (UniProt P10646), the log2 fold change is -0.16.
The same measure, in the same setting: with UBE4A isoform 2 (UniProt Q14139) the figure was 0.003.
On the same count and under the same terms, with TIMM44 (UniProt O43615) the figure was 0.034.
Still for that read-out and setting: with TOR3A (UniProt Q9H497) the figure was 0.013.
In the case of TSFM (UniProt P43897), the log2 fold change was 0.027.
As to TRAF2 isoform 2 (UniProt Q12933), the log2 fold change was -0.005.
Still for that read-out and setting: under UBAP2L isoform 5 (UniProt Q14157) stands -0.022; under TNPO3 (UniProt Q9Y5L0), -0.003.
Consider TUBGCP4 (UniProt Q9UGJ1), for which the log2 fold change was 0.012.
For TRMT10A (UniProt Q8TBZ6), the log2 fold change is -0.025.
With TUT4 (UniProt Q5TAX3), the log2 fold change was 0.035.
With TGOLN2 isoform 7 (UniProt O43493), the log2 fold change is -0.015.
Same read-out and setting: under TPM1 isoform 4 (UniProt P09493) stands 0; under TUBA1B (UniProt P68363), 0.004.
